In PubChem BioAssay (NCI):
The panel holds about 83,000 compounds, 20% with a hit somewhere; the sample as a whole holds those more often.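 Growth was measured after 48 h exposure to one concentration of compound in 96-well plates. Values under 10 count as active.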 The source made the active and inactive calls.

Columns and labels:
Assay in all cases: NCI-60 one-dose screen, 48 h (100 = growth as untreated, 0 = no growth, -100 = all killed)
HOP-62 NSCLC = conditions: 10 µM unless noted
NCI-H460 lung = conditions: 10 µM unless noted
A549/ATCC NSCLC = conditions: 10 µM unless noted
786-0 renal = conditions: 10 µM unless noted
K-562 leukemia = conditions: 10 µM unless noted
MALME-3M melanoma = conditions: 10 µM unless noted
RXF 393 renal = conditions: 10 µM unless noted
SF-295 CNS = conditions: 10 µM unless noted
SF-539 CNS = conditions: 10 µM unless noted
UACC-257 melanoma = conditions: 10 µM unless noted
UO-31 renal = conditions: 10 µM unless noted
CAKI-1 renal = conditions: 10 µM unless noted
A498 renal = conditions: 10 µM unless noted
HL-60(TB) leukemia = conditions: 10 µM unless noted
MOLT-4 leukemia = conditions: 10 µM
RPMI-8226 leukemia = conditions: 10 µM unless noted
OVCAR-4 ovarian = conditions: 10 µM unless noted
BT-549 breast = conditions: 10 µM
HCC-2998 colon = conditions: 10 µM unless noted
SNB-75 CNS = conditions: 10 µM unless noted

Measured: growth

Cc1ccccc1O
inactive: HOP-62 NSCLC 95.4% | NCI-H460 lung 117% | A549/ATCC NSCLC 100% | 786-0 renal 105% | K-562 leukemia 119% | MALME-3M melanoma 115% | RXF 393 renal 102% | SF-295 CNS 135% | SF-539 CNS 104% | UACC-257 melanoma 106% | UO-31 renal 82.6% | CAKI-1 renal 96.2% | A498 renal 129% | HL-60(TB) leukemia 110% | MOLT-4 leukemia 107% | RPMI-8226 leukemia 108% | OVCAR-4 ovarian 101% | BT-549 breast 102% | HCC-2998 colon 99.4%

CC[CH2][Pb]([CH2]CC)([CH2]CC)[O]C(=O)C(F)(F)F
active: HOP-62 NSCLC -84.3% | NCI-H460 lung -71.6% | 786-0 renal -98.6% | K-562 leukemia 2.17% | MALME-3M melanoma -89.2% | RXF 393 renal -73.9% | SF-295 CNS -87.6% | SF-539 CNS -99.2% | SNB-75 CNS -99.9% | UO-31 renal -100% | CAKI-1 renal -95.2% | A498 renal -97.6% | HL-60(TB) leukemia -29.7% | MOLT-4 leukemia -27.8% | OVCAR-4 ovarian -97.4% | BT-549 breast -95.3% | HCC-2998 colon -84.4%

C[C@]12CCc3sc(-c4ccc(Cl)cc4)nc3C1=CC[C@@H]1[C@@H]2CC[C@]2(C)C(=O)CC[C@@H]12
inactive: HOP-62 NSCLC 66% | NCI-H460 lung 72.5% | A549/ATCC NSCLC 80.2% | 786-0 renal 53.4% | MALME-3M melanoma 75% | SF-539 CNS 29.6% | UACC-257 melanoma 99% | SNB-75 CNS 58.3% | UO-31 renal 47.3% | CAKI-1 renal 67.7% | A498 renal 73.3% | HL-60(TB) leukemia 39% | OVCAR-4 ovarian 74% | BT-549 breast 60.6% | HCC-2998 colon 90.4%
active: K-562 leukemia 7.44% | RXF 393 renal -36.9% | SF-295 CNS 5.96% | MOLT-4 leukemia 8.47% | RPMI-8226 leukemia -17.8%

CC[C@H](C)[C@H](NC(=O)Nc1ccccc1)C(=O)N(C)[C@H](C[C@@H](OC(C)=O)c1nc(C(=O)N[C@@H](Cc2ccccc2)C[C@H](C)C(=O)OC)cs1)C(C)C
inactive: HOP-62 NSCLC 20.3% | A549/ATCC NSCLC 23.5% | 786-0 renal 18.1% | K-562 leukemia 15.7% | MALME-3M melanoma 41.4% | UACC-257 melanoma 60.6% | UO-31 renal 26.7% | MOLT-4 leukemia 15.7% | OVCAR-4 ovarian 31.5% | HCC-2998 colon 18.7%
active: NCI-H460 lung 1.7% | RXF 393 renal 0.067% | SF-295 CNS 4.42% | SF-539 CNS -26.3% | SNB-75 CNS 5.16% | A498 renal -15.6% | HL-60(TB) leukemia -17.2% | RPMI-8226 leukemia 8.45% | BT-549 breast 2.56%

O=C1NC(=O)C(=Cc2cn(Cc3ccccc3)c3ccccc23)C(=O)N1
active: A498 renal -72.6%
inactive: HOP-62 NSCLC 73.9% | NCI-H460 lung 29.9% | 786-0 renal 104% | K-562 leukemia 63.5% | MALME-3M melanoma 109% | RXF 393 renal 86.9% | SF-295 CNS 37.2% | SF-539 CNS 89.1% | UACC-257 melanoma 34.2% | SNB-75 CNS 77.6% | UO-31 renal 71.7% | CAKI-1 renal 62.4% | HL-60(TB) leukemia 96.3% | MOLT-4 leukemia 132% | RPMI-8226 leukemia 75.7% | OVCAR-4 ovarian 68.3% | BT-549 breast 77.6% | HCC-2998 colon 70.2%

CCCCCCCCCCCCOc1ccc(C(=O)Oc2ccc(CSP3(=O)OCC4OC(n5cnc6c(N)ncnc65)C(F)C4OP(=O)(O)OCC4OC(n5ccc(=O)[nH]c5=O)C(F)C4O3)cc2)cc1 (stereo not drawn)
active: HL-60(TB) leukemia -18.4%
inactive: HOP-62 NSCLC 115% | NCI-H460 lung 106% | A549/ATCC NSCLC 98.3% | 786-0 renal 89.1% | K-562 leukemia 52.1% | MALME-3M melanoma 114% | RXF 393 renal 60.8% | SF-295 CNS 110% | SF-539 CNS 24% | UACC-257 melanoma 31.4% | SNB-75 CNS 107% | UO-31 renal 92.9% | A498 renal 71.3% | MOLT-4 leukemia 68.3% | RPMI-8226 leukemia 72.2% | OVCAR-4 ovarian 54.2% | BT-549 breast 81.6% | HCC-2998 colon 105%

NC(=O)C(Br)CBr (stereo not drawn)
active: HOP-62 NSCLC -40.8% | NCI-H460 lung 4.13% | A549/ATCC NSCLC 4.34% | K-562 leukemia -50.1% | UACC-257 melanoma -83.5% | UO-31 renal -51.8% | HL-60(TB) leukemia -23.2% | MOLT-4 leukemia -62.1% | RPMI-8226 leukemia -39.3% | OVCAR-4 ovarian -100%
inactive: SF-295 CNS 81.1% | SF-539 CNS 39.2% | SNB-75 CNS 103% | A498 renal 103% | HCC-2998 colon 38.4%

O=C(O)CC(Br)C(=O)CBr (stereo not drawn)
inactive: HOP-62 NSCLC 105% | NCI-H460 lung 108% | A549/ATCC NSCLC 99.9% | 786-0 renal 99.1% | K-562 leukemia 105% | MALME-3M melanoma 103% | RXF 393 renal 109% | SF-295 CNS 98.2% | SF-539 CNS 95.3% | UACC-257 melanoma 102% | SNB-75 CNS 93.5% | UO-31 renal 86.1% | CAKI-1 renal 95.8% | A498 renal 104% | HL-60(TB) leukemia 105% | MOLT-4 leukemia 103% | RPMI-8226 leukemia 103% | OVCAR-4 ovarian 97.2% | BT-549 breast 98.2% | HCC-2998 colon 116%
